# Screens as filed in PubChem BioAssay.
# Shown are actives, neighbours in structure and some others; about 9% of the full set was active somewhere.
# ALDH1A1 inh = blocks purified human ALDH1A1 activity; P00352; Purified ALDH1A1, NADH fluorescence, propionaldehyde substrate; Potency, µM (highest dose often 75.3 µM), usual class: inhibitors; 7.3% of 220,000 active; active = well fitted inhibition curve with a large enough effect, not every such curve was filed as active; inconclusive = small, poorly fitted or top-dose-only effect, or another doubt; inactive = no such curve, though single readings can be large or run the other way
# Target sequence (P00352 whole entry, looked up): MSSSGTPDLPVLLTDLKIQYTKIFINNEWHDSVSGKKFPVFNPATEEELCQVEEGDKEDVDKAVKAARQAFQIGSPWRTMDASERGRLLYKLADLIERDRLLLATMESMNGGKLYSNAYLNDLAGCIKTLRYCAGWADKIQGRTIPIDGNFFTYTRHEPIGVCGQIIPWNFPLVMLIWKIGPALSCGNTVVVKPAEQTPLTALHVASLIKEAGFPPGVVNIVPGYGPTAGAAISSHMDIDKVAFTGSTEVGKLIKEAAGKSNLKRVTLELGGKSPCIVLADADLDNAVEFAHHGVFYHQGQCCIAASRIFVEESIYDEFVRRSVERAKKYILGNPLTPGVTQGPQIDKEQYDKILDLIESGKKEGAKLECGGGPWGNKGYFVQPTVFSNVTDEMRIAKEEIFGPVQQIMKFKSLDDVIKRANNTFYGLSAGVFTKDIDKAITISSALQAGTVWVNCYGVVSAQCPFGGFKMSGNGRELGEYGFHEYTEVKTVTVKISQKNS
# Lamin A splicing = LMNA splicing modulation; Potency, µM (series often up to 46.1 µM), usual class: inhibitors; AID 1487; 0.01% of 200,000 active; HeLa LMNA splicing GFP/RFP minigene ratio, 48 h; active = well fitted inhibition curve with a large enough effect in the signal ratio, with a control signal flat, not every such curve was filed as active; inconclusive = small, poorly fitted or top-dose-only effect, or effect the other way, or a change in a side signal; the % refers to the signal ratio
#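 S3 HeLa stable clones carrying a lamin A-EGFP splicing minigene plus DsRed2 were seeded at 600 cells/well in Opti-MEM with 2% FBS, pin-dosed and incubated 48 h at 37°C. Acumen cytometry (488 nm) gave the GFP/RFP total-intensity ratio.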
# KinaseGlo FLuc = counter-screen: inhibitors of Kinase-Glo firefly luciferase | Potency, µM (highest dose often 38.3 µM), actives largely listed as inhibitors | 0.28% of 200,000 active | Kinase-Glo luciferase, ATP luminescence, 8 min | Q27757; also: nearly all actives have a fitted effect of over 60% in size
#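 Inhibition of Kinase-Glo luciferase light generation was assessed at 10 uM ATP in pH 7.2 imidazole buffer, with luminescence measured after eight minutes at ambient temperature.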
# HPGD inh = HPGD (human) dehydrogenase inhibition; Potency, µM, actives largely listed as inhibitors; purified HPGD, NADH fluorescence kinetic, PGE2 substrate; 4.3% of 150,000 active; active = well fitted inhibition curve with a large enough effect, not every such curve was filed as active; inconclusive = small, poorly fitted or top-dose-only effect, or another doubt; inactive = no such curve, though single readings can be large or run the other way
#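 NADH formation kinetics: reaction with 30 uM PGE2 and 1 mM NAD+ (final), 20 nM enzyme, Tris-HCl pH 8 with Tween 20, after 15 min compound preincubation at room temperature. Fluorescence change, last versus first of five reads.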
# IMPase Li inh = IMPase inhibition in cells with lithium potentiation; CHO-M1 cells, IP1 TR-FRET (IP-One), carbachol + lithium; Potency, µM (doses to about 59.4 µM), hits mostly inhibitors; 0.35% of 210,000 active;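 also: IP1 builds up when IMPase is blocked and the TR-FRET signal falls; nearly all actives have a fitted effect of over 50% in size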
#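 Test compounds were applied to CHO-M1 cells previously cultured for 16–30 h at 2000 per well. A small lithium amount accompanied them; after 30 min at 37C, IP1 was quantified by TR-FRET.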
# Numbers stand for hits; - = inactive; ? = inconclusive; . = no result given; ! = not confirmed by another sample; [ ] = remark or other dose. Unless noted, calls follow the shape of the dose curve; as a rule, active = well fitted curve in the direction sought with a large enough effect; inconclusive = small, poorly fitted or top-dose-only effect, or another doubt; inactive = no such curve, though single readings can be large; an effect the other way counts as inactive or inconclusive.
SMILES,ALDH1A1 inh,Lamin A splicing,KinaseGlo FLuc,HPGD inh,IMPase Li inh
Cc1ccc(S(=O)(=O)N(Cc2cc3cc4c(cc3[nH]c2=O)OCCO4)CC2CCCO2)cc1 (stereo not drawn),?,-,-,?,7.1µM
Cc1ccc(N2C(=O)CC(Sc3ccccc3C(=O)O)C2=O)c([N+](=O)[O-])c1 (stereo not drawn),2µM,?,-,.,-
COc1ccc(OC)c(C2NC(=S)NC(C)=C2C(=O)Nc2ccccn2)c1 (stereo not drawn),-,-,-,.,-
CC(C)CC(C(=O)NCc1ccc(F)cc1)N1Cc2ccccc2C1=O (stereo not drawn),.,-,.,.,.
O=C(c1ccco1)N1CCCN(Cc2nc(-c3ccc4c(c3)OCO4)no2)CC1,22µM,?,-,.,-
CCN(CC)S(=O)(=O)c1ccc(NC(=O)Cn2ncc3c([nH]c4ccccc43)c2=O)cc1,.,-,.,.,.
Cc1ccccc1NC(=O)Cn1nnc(-c2ccc(N3CCOCC3)cc2)n1,?,-,-,?,10µM
NC(Cc1cnc[nH]1)C(=O)Nc1ccc2ccccc2c1 (stereo not drawn),-,-,-,-,-
COc1ccc(CCNc2cc(N3CCN(C(=O)c4ccc(C)cc4)CC3)ccc2[N+](=O)[O-])cc1OC,8.9µM,?,-,-,-
Cc1ccc(-c2nc3ncccc3o2)cc1NC(=O)COc1ccccc1,?,-,-,?,11µM
O=C(CSc1ccc(-c2ccco2)nn1)NC1CCCCC1,4µM,.,-,.,-
CCCC[C@@H]1C[C@H]1C(NC(=O)c1ccccc1)c1ccc(C(=O)OC)cc1 (stereo partly drawn),-,.,-,-,-
O=c1cc(NCc2ccc3c(c2)OCO3)[nH]c(=O)n1-c1ccc(Cl)cc1,-,-,-,-,-
COc1cccc(/C=N/n2nnc3c(cnn3-c3ccccc3)c2=O)c1,0.89µM,-,-,?,-
O=C(Nc1ccc(N2CCOCC2)c(Cl)c1)c1ccc(Cl)cc1,-,?,-,.,-
O=C(CCS(=O)(=O)c1cccc2nonc12)N1CCN(c2ccc(F)cc2)CC1,?,-,-,-,-
C1COC1,-,.,.,-,-
NNC(=O)c1cccc(COc2ccc(Br)cc2)c1,0.631µM,-,-,-,-
CC(=O)N1C(=O)C2(C(C#N)=C(N)Oc3cc(C)oc(=O)c32)c2ccccc21 (stereo not drawn),-,-,-,-,-
COCc1cc(CN2CCN(Cc3ccsc3)C(CCO)C2)ccc1OC (stereo not drawn),-,?,-,.,-
CCNC(=S)NNC(=O)c1ccccn1,-,?,-,-,-
Cc1c(Cl)cccc1NC(=O)CSc1nc(=O)n(Cc2ccccn2)c2c1CCC2,.,-,.,.,.
O=C(c1cccc(F)c1)N1CCC2(CCCN(c3ncccn3)C2)CC1,-,.,-,-,-
O=C(CCNc1ccc(Cl)cc1)c1cccs1,3.16µM,?,-,-,-
CC#CCN1c2ccccc2[C@]23C[C@@H](C(=O)OC)N(S(=O)(=O)CCCC)C2=NC(C(=O)OC)=C(C(=O)OC)[C@H]13,-[13.5 µM],-[9.22 µM],-[7.66 µM],-,-
SMILES,ALDH1A1 inh,Lamin A splicing,KinaseGlo FLuc,HPGD inh,IMPase Li inh
CC1(C)S[C@@H]2[C@H](NC(=O)[C@@H](NC(=O)N3CCNC3=O)c3ccccc3)C(=O)N2[C@H]1C(=O)O,-,?,-,-,-
N#CC(C#N)=Cc1ccc(OC(=O)c2ccccn2)cc1,2µM,-,-,-,-
CC1=CC2C(=O)c3cccc(O)c3C(=O)C2C(O)=C1 (stereo not drawn),?,.,-,-,-
COc1ccc2c(c1)CCc1sc(NC(=O)c3ccco3)nc1-2,22µM,-,-,?,-
Cc1ccccc1CSCC(=O)NC1CCCC1,-,-,-,18µM,-
COC(=O)c1ccc(NC(=O)Cn2c(=O)nc(-c3ccccc3)c3ccccc32)cc1,.,-,.,.,.
COc1ccc(NS(=O)(=O)c2ccc(N3CCCC3)c(NC(=S)Nc3cccc(C)c3C)c2)cc1,8.91µM,?,-,12.6µM,-
O=[N+]([O-])c1ccc(N/N=C/c2ccc[nH]2)cc1,-,?,?,14µM,-
CC(=O)Nc1ccc(NC(=O)C2CC(=O)N(Cc3ccccc3)C2)cc1 (stereo not drawn),3.5µM,-,-,.,-
CC1CC(C)CN(C(=O)CCCn2c(=S)[nH]c3ccccc3c2=O)C1 (stereo not drawn),?,-,-,25µM,-
CCOC(=O)C1=C(C)C(c2ccccc2)NC(=S)N1 (stereo not drawn),2.5µM,-,-,-,-
CN1C(=O)[C@@H]2[C@@H]3C[C@@H]([C@H]4ON=C(c5ccccc5OCC#N)[C@@H]34)[C@@H]2C1=O,-,.,.,.,.
CC(C)(C)c1ccc(-c2nc(NCc3cccnc3)c3ccccc3n2)cc1,-,?,-,-,-
CC1CCN(C(=O)c2ccc(N(C)S(C)(=O)=O)cc2)CC1,-,-,-,14.1µM,-
COc1ccc(-n2c(SCC(=O)Nc3ccc4c(c3)OCO4)nc3c(c2=O)SCC3)cc1,?,-,-,?,-
Nc1cc[n+](CC(=O)c2ccc3c(c2)OCCO3)cc1,-,?,-,-,-
Cn1cc(CN2CCc3c([nH]c4ccccc34)C2C2CCCCC2)cn1 (stereo not drawn),13µM,-,-,.,-
COC(=O)c1c(Cl)c2n3ccccc3c(C)c(-c3ccccc3)c-2c1C(=O)OC,12.6µM,-,-,-,10µM
O=C(CSc1ncn[nH]1)Nc1c(Br)cc([N+](=O)[O-])cc1Br,-,-,-,-,-
Cc1cc(/C=N/O)c(C)n1-c1ccc(Br)cc1,8.9µM,?,-,?,-
O=Cc1cnc(N2CCN(Cc3ccccc3)CC2)s1,0.794µM,.,-,.,-
Cc1cc(F)ccc1NC(=O)CN(C)S(=O)(=O)c1ccc(C(=O)N2CCOCC2)s1,.,-,.,.,.
Cc1ccc(NC(=O)c2cc(C)n(-c3ccccc3)c2C)cc1,?,?,-,20µM,-
CCN(CC)C(=O)CSc1nc2ccc(NC(=O)CSc3nnc(N)s3)cc2s1,?,-,-,14µM,-
COc1ccc(-c2nnc(SCC(=O)N/N=C/c3ccccc3C(=O)O)n2-c2ccccc2)cc1,-,.,-,.,-
SMILES,ALDH1A1 inh,Lamin A splicing,KinaseGlo FLuc,HPGD inh,IMPase Li inh
CC(=O)c1c(CC(=O)O)[nH]n(-c2nc3ccccc3s2)c1=O,-,-,6.3µM,?,-
COC(=O)c1ccccc1NC(=S)NC(=O)COc1ccc(C(C)C)cc1,18µM,-,-,-,-
CC(=O)c1ccccc1Oc1nc(CN2CCOCC2)nc2scc(-c3cccs3)c12,22µM,-,-,-,-
Nc1ccc(N2C(=O)c3ccccc3C2=O)c(Cl)c1,-,?,-,-,-
O=C(NNc1c2ccccc2nc2ccccc12)c1ccc(O)cc1O,-,-,-,-,-
CCOc1ccc(Cn2c(O)cc(=O)[nH]c2=O)cc1,18µM,-,-,-,-
N#CC1=C(N)Oc2cc3ccccc3cc2C1c1cccnc1 (stereo not drawn),14.1µM,-,-,28.2µM,-
CCOC(=O)c1c(NC(=O)C(Sc2ccccc2)c2ccccc2)sc(C(N)=O)c1C (stereo not drawn),14µM,-,-,28µM,-
Nn1c(-c2cccc(Br)c2)n[nH]c1=S,22µM,-,-,-,-
O=C(/C=C/c1ccccc1)NCCC1=CCCCC1,-,?,-,28.2µM,-
CC(C)(C)C1CCC(=NNC(=O)c2cc3c(s2)CCCC3)CC1 (stereo not drawn),4µM,-,-,-,-
